High-throughput results as filed in PubChem BioAssay.
LmPK inhibitor = LmPK (Leishmania mexicana) enzyme inhibition | purified LmPK, Kinase-Glo ATP luminescence, 1 h | Potency, µM (series often up to 57.5 µM), for inactives: at the top dose activity change, negative = inhibition, usual class: inhibitors | actives 0.37% (n = 290,000) | AID 1721
Target sequence (Q27686 whole entry, looked up): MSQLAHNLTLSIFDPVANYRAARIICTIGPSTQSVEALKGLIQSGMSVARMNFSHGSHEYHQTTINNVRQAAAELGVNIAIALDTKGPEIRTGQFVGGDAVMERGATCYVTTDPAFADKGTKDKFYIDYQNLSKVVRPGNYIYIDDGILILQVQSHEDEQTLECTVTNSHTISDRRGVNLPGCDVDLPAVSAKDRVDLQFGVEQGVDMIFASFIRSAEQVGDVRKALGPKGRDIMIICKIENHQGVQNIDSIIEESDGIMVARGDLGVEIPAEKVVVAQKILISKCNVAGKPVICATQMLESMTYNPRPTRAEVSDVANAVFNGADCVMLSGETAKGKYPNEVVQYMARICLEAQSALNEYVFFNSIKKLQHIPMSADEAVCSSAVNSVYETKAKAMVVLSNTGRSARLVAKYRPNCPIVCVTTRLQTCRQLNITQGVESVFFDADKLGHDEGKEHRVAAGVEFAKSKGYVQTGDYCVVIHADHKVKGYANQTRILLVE
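Screened at intermediate enzyme activity to detect both inhibitors and activators: LmPK at 0.1 nM, with a 0.5 nM enzyme column as activation reference. PEP 0.5 mM, ADP 0.1 mM; ATP detected by luminescence after 1 h.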
RE007 growth inh = less growth of the S. pombe RE007 Vpr strain. S. pombe RE007 Vpr strain, BacTiter-Glo ATP luminescence, 24 h. Potency, µM (series often up to 92.2 µM), without a hit: at the highest dose activity change, negative = less growth, usual class: inhibitors. actives 0.21% (n = 360,000). AID 651644; active = well fitted falling curve with a large enough effect; inconclusive = small, poorly fitted or top-dose-only effect; inactive = no such curve, though single readings can be large or run the other way; also: nearly all actives have a fitted effect of over 50% in size
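Fission yeast strain RE007, carrying one chromosomally integrated HIV-1 vpr copy, was seeded at OD 0.01 in PMG+AL medium with 23 nL pinned compound. After 24 h at 30 °C and 99% humidity, viability was read by BacTiter-Glo luminescence.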
Tb PYK inh = blocks Trypanosoma brucei pyruvate kinase; Q57TT1; TbPYK enzyme, Kinase-Glo Plus ATP luminescence, 45 min; Potency, µM (series often up to 76.8 µM), for the others: at the highest dose activity, negative = inhibition, hits mostly inhibitors; actives 0.12% (n = 410,000); also: nearly all actives have a fitted effect of over 50% in size
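Luminescent Kinase-Glo Plus end-point after 45 min room-temperature reaction of T. brucei pyruvate kinase started with 130 uM ADP (final). Buffer TEA 50 mM pH 7.2 with KCl, MgCl2, BSA, Tween-20; titration-based qHTS with fitted concentration-effect curves.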
AMA1 RON2 block = disrupts binding of P. falciparum AMA1 to RON2; actives 0.2% (n = 360,000); AID 720542; AlphaScreen AMA1-biotinylated RON2 peptide binding; Potency, µM (top dose mostly 58.2 µM), for the others: at the top dose activity change, negative = inhibition, usual class: inhibitors;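 also: 0% = vehicle wells and -100% = peptide control; nearly all actives have a fitted effect of over 45% in size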
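AMA1 (3D7) with his tag at 25 nM final met compounds first, then biotinylated RON2 peptide at 25 nM; detection used donor plus acceptor beads, 10 µg/mL apiece, read by AlphaScreen after 30 min at room temperature.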
Sm TGR inh = blocks Schistosoma mansoni thioredoxin glutathione reductase | AID 485364 | purified TGR, DTNB reduction, TNB absorbance 405 nm | Q962Y6 | Potency, µM (top dose mostly 114 µM), inactives show at the top dose activity change, negative = inhibition, most hits filed as inhibitors | actives 3% (n = 360,000); also: nearly all actives have a fitted effect of over 60% in size
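Kinetic colorimetric format: TGR-catalysed, NADPH-driven DTNB reduction monitored via TNB absorbance. Enzyme dispensed at 20 nM; compound exposure 15 min at room temperature before reaction start.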
* marks the source's active call; other numbers are inactive results; u = inconclusive; x = no result shown; [ ] = dose if it differs, or a comment. Only some compounds are listed: those with a hit (about 3.2% of all), similar ones and a draw of the others. Unless noted, calls follow the shape of the dose curve; as a rule, active = well fitted curve in the direction sought with a large enough effect; inconclusive = small, poorly fitted or top-dose-only effect, or another doubt; inactive = no such curve, though single readings can be large; an effect the other way counts as inactive or inconclusive. Unless noted, % is scaled to controls: 0 for no effect and ±100 for the full control effect; potency is read from the fitted curve at half-maximal effect.

SMILES	LmPK inhibitor	RE007 growth inh	Tb PYK inh	AMA1 RON2 block	Sm TGR inh
Cn1c(=O)c2sccc2n2c(CCC(=O)N3CCN(c4ccc(F)cc4)CC3)nnc12	x	x	x	x	-2%
COc1ccc(C(=O)NCC(c2ccc(N(C)C)cc2)N2CCc3ccccc32)cc1 (centres undefined)	x	x	-6%	x	7%
COc1ccc(-c2noc(COc3cc(C)c(Br)c(C)c3)n2)cc1OC	x	x	0%	x	7%
COc1cccc(N2C(=O)CC(N3CCC(c4nc5ccccc5[nH]4)CC3)C2=O)c1 (centres undefined)	-4%	35µM*	-6%	21%	-15%
CCn1c(Cl)c(C=O)s/c1=N\S(=O)(=O)c1ccccc1	-16%	-23%	-19%	-3%	0.32µM*
O=C1N=C(N2CCCC2C(=O)O)S/C1=C\c1ccco1 (centres undefined)	11%	23%	u	17%	7.1µM*
CCN1CCOC(=O)C1CC(=O)Nc1ccc(Br)cc1 (centres undefined)	x	x	4%	x	7.9µM*
COc1ccc(NC(=O)c2cc3c(=O)n(Cc4ccco4)ccc3nc2C)c(OC)c1	x	x	-6%	x	u
CSc1cccc(NC(=O)N2CCN(S(=O)(=O)c3ccc4c(ccn4C)c3)CC2)c1	x	x	-1%	x	-1%
CCOc1ccc(C2/C(=C(\O)c3c(C)[nH]c(C(=O)OC)c3C)C(=O)C(=O)N2CCN(C)C)cc1 (centres undefined)	2%	-8%	-2%	-10%	1%
Cc1cc(N(C)C)ccc1N=Nc1ccc(N)cc1	x	-18%	-18%	14µM*	x
Cc1ccc(C=C2C(=O)c3ccccc3C2=O)s1	13µM*	u	-28%	u	0%
COc1ccc(N(CC(=O)NCc2ccco2)S(=O)(=O)c2ccc(C)cc2)cc1OC	-3%	16%	1%	2%	-6%
CCCCCCn1c(C(C)NC(=O)c2ccco2)nc2ccccc21 (centres undefined)	1%	-5%	-7%	-3%	40µM*
Cc1oc(C)c2c(=O)ccc3c(c12)OC(N)=C(C#N)C3c1ccccc1 (centres undefined)	-1%	7%	4%	-16%	28µM*
CCCC(=O)Nc1cc(C(=O)NCc2ccccc2)ccc1S(=O)(=O)c1ccc(Cl)cc1	x	x	0%	x	8%
O=C(/C=C/c1ccco1)NCC(=O)N/N=C/c1ccc(Cl)cc1	1%	7%	-5%	0%	14µM*
CCOC(=O)c1c(N)sc(N)c1C(=O)OCC	-3%	-15%	u	46%	3%
CC(C)CCn1c(SCC(=O)Nc2ccccc2C(F)(F)F)nc2nccnc2c1=O	9%	8%	-11%	-8%	22µM*
COc1ccc(-n2c(=O)c3c(c4cc(OC)ccc4n3C)n(CCC(C)C)c2=O)cc1	x	x	1%	x	19%
Cn1c(N)c(C(=O)COC(=O)c2cc(-c3ccccc3)nc3ccccc23)c(=O)n(Cc2ccccc2)c1=O	7%	1%	2%	8%	-7%
O=C(C1COc2ccccc2O1)N(Cc1cccnc1)c1nc2ccc(Cl)cc2s1 (centres undefined)	x	x	-10%	x	0%
CC(C)Cn1c(N)c(C(=O)COC(=O)c2cc(-c3ccco3)nc3ccccc23)c(=O)n(C)c1=O	-5%	-1%	-22%	-4%	6.3µM*
Cc1nc(CNC(=O)CC2C(=O)NCCN2Cc2ccoc2)nc2c1CCCC2 (centres undefined)	1%	11%	-11%	33%	14µM*
O=C1c2cc([N+](=O)[O-])cc3cc([N+](=O)[O-])cc(c23)C(=O)N1c1ccccn1	7%	0%	-2%	-29%	50µM*
SMILES	LmPK inhibitor	RE007 growth inh	Tb PYK inh	AMA1 RON2 block	Sm TGR inh
Cc1nc(SCC(=O)NC(=O)NCc2ccccc2)nc(C)c1C	10%	3%	3%	-22%	11%
COc1ccc(Nc2cc(NCCCO)c([N+](=O)[O-])c3nonc23)cc1	2%	3%	2%	-3%	3%
Cc1ccc2cc(CN(Cc3ccco3)C(=O)c3cccs3)c(=O)[nH]c2c1	4%	1%	-14%	-5%	40µM*
CC(=O)C1=C(C)NC(SCC(N)=O)=C(C#N)C1C (centres undefined)	15%	2%	8.9µM*	46%	-34%
COc1ccc2nc(NC(=O)c3cc(=O)c4cc(C)cc(C)c4o3)sc2c1	x	x	3%	x	3%
CC(=O)Oc1cccc(N2C(=O)C3C(C2=O)C2C=CC3C23CC3)c1 (centres undefined)	-3%	-1%	-25%	-3%	40µM*
Cc1noc(NS(=O)(=O)c2ccc(NC(=O)CCn3c(=O)oc4ccccc43)cc2)c1C	2%	20%	-6%	-8%	16µM*
Cc1ccccc1NC(=O)CSc1nnc(-c2ccco2)c(-c2ccco2)n1	5%	4%	20µM*	u	3.5µM*
O=c1[nH]c(=O)n(Cc2ccco2)c(O)c1C=NC1CC1	7%	21%	-1%	14%	-27%
COc1ccc(Cn2ccc3nc(C)c(C(=O)Nc4cc(C)cc(C)c4)cc3c2=O)cc1	x	x	1%	x	-1%
COc1ccc(-c2ccc(CCC(=O)O)n2-c2cc(OC)ccc2OC)cc1	x	0%	-4%	-8%	x
CCCCSc1nc(O)c(C2OC(=O)c3c2ccc(OC)c3OC)c(=O)n1-c1ccccc1 (centres undefined)	4%	-2%	-14%	-5%	8.9µM*
Cc1ccc(C)c(C(=O)COC(=O)C(C)N2C(=O)C3C4CCC(C4)C3C2=O)c1 (centres undefined)	-10%	-15%	2%	-1%	22µM*
O=S(=O)(NCc1ccco1)c1ccc2ccccc2c1	-8%	-2%	-4%	2%	-7%
O=C1N=c2ccc(Br)cc2=C1c1sc(=S)n(NS(=O)(=O)c2ccccc2)c1O	-6%	-17%	-4%	20%	11µM*
Cc1ccc(CN2CCN(/N=C/c3ccccc3)CC2)cc1	0%	-1%	-10%	-26%	0%
O=C(O)Cc1sc(Nc2ccc(C(=O)O)cc2)nc1-c1ccccc1	x	x	-8%	x	u
O=[N+]([O-])c1ccc(Oc2ccc(N=C=S)cc2)cc1	x	x	0%	x	x
C=CCSc1nc(O)c(C2OC(=O)c3c2ccc(OC)c3OC)c(=O)n1-c1ccccc1 (centres undefined)	3%	-8%	1%	0%	4µM*
COc1ccc(OC)c(NC(=O)Cn2c(CCC(=O)O)ccc2-c2ccc(C)cc2)c1	2%	1%	-21%	-4%	-27%
CC(C)(C)NC(=O)CSc1nnc(-c2ccco2)n1Cc1ccco1	0%	-11%	-2%	-5%	-26%
COc1ccc(N2CCN(C(=O)CS(=O)(=O)c3cccc4nsnc34)CC2)cc1	x	x	0%	x	50µM*
CCn1c(SCc2cccc(C(F)(F)F)c2)nnc1-c1ccco1	1%	20%	-20%	11%	28µM*
Nn1c(-c2ccco2)n[nH]c1=S	4%	-3%	-22%	54%	3%
CC(=O)c1cccc(N(CC(=O)N2CCCCC2)S(C)(=O)=O)c1	3%	-12%	0%	4%	1%
